In the supplement of paper PMC13392028:
Over roughly 4,100 sequences, “RBNS R-value (6-mer enrichment in protein-bound RNA vs input library)” has its median near 0.96; the highest 2% begin near 2.4. The list comes from a sample in which the highest values are over-represented; it also holds similar and randomly drawn sequences.

Test system: PyIESI-1 RRM domain (Plasmodium yoelii PY17X_0911200 aa 795-956, GST fusion)
Experiment: RBNS R-value (6-mer enrichment in protein-bound RNA vs input library) (ratio); higher = stronger binding preference; the methods of the paper give 50 / 100 / 500 nM protein instead
Experimental: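 RNA Bind-n-Seq: recombinant GST-tagged IESI-1 RRM domain was incubated at room temperature with a random 40-nt in vitro transcribed RNA library at 250, 500 or 1000 nM protein. Bound RNA was pulled down on glutathione beads and sequenced. R-value is the enrichment of each 6-mer in the bound RNA relative to the input library. Each 6-mer sits inside the random 40-mer context, not as an isolated oligo. Values are replicate 1 only.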

Sequence	RBNS R-value (protein concentration: 250 nM)	RBNS R-value (protein concentration: 500 nM)	RBNS R-value (protein concentration: 1000 nM)
AAUGCU	0.903	0.932	0.944
GGAGCG	1.01	1.01	0.994
ACUGAU	4.56	4.17	4.36
GACCAG	1.1	1.11	1.09
CGCUUA	0.602	0.629	0.617
GUAGUG	0.958	0.965	0.926
GUAUGU	0.702	0.701	0.677
UGGCCA	1.26	1.22	1.24
CGAUAA	1.27	1.33	1.41
GGAUGC	1.08	1.04	1.08
GCUGAG	1.21	1.18	1.15
UCCUCG	0.965	0.991	0.988
AAUGGG	1.06	1.06	1.03
CGUGAU	3.46	3.26	3.39
CAUGUC	0.705	0.722	0.733
AUGGGA	1.34	1.34	1.29
CGAUUC	2.08	2.12	2.24
GAGGCA	1.07	1.06	1.04
CAAGGC	0.956	0.935	0.949
CUGCCA	1.03	1.05	1.07
AGUCCU	0.811	0.839	0.826
GGAUCC	0.932	0.922	0.909
GAUAAU	1.7	1.73	1.86
AGAUGA	2.69	2.61	2.72

Sequence	RBNS R-value (protein concentration: 250 nM)	RBNS R-value (protein concentration: 500 nM)	RBNS R-value (protein concentration: 1000 nM)
UCCCAU	0.805	0.831	0.834
CAUUAA	0.41	0.435	0.403
AGAUGG	1.49	1.46	1.49
CAAUCG	0.873	0.879	0.886
AGAUAU	0.962	0.983	1
UGAUGU	7	6.29	6.39
AGAUCA	0.82	0.812	0.814
GGAUUU	1.08	1.1	1.06
GUCAAU	0.655	0.685	0.671
GGAUAG	0.94	0.954	0.908
GUGUGA	1.5	1.51	1.48
UGAUAC	3.65	3.59	3.96
UAUCAG	0.589	0.619	0.59
AUGAGA	1.6	1.58	1.57
CCAUUU	0.871	0.913	0.936
UACUUC	0.69	0.719	0.702
UGAUGG	5.96	5.24	5.21
UUGGUC	0.872	0.953	0.884
GAUGGG	2.54	2.43	2.36
CAUUUG	1.31	1.35	1.38
GAUGAU	6.07	5.52	5.59
AGAUCU	0.946	0.924	0.93
GAUAGA	1.92	1.93	2
